# Experimental data from PubChem BioAssay (EPA / NIEHS).
# Results filed as inconclusive are left out. Activity calls are given as the source filed them. Rule for the calls: active = hit-call score of the fitted dose curve at least 0.9, where 1 is the maximum; inconclusive = response in the unintended direction; inactive = score below 0.9.
# Target: human Phosphodiesterase 10 (PDE10), PDE10A (gene 10846) (UniProt Q9Y233)
# Assay: NVS_ENZ_hPDE10: NovaScreen (NVS) Enzymatic Assay for human Phosphodiesterase 10 (PDE10) (AID 2283195)
# Procedure, shortened: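 Readout is fluorescence intensity following electrophoretic mobility-shift separation, 1 h after dosing of isolated PDE10A protein. Hits meeting a preset threshold at 25 uM went to concentration series (max 50 uM), analysed relative to DMSO.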
# Chain of human Phosphodiesterase 10 (PDE10), PDE10A (gene 10846) (Q9Y233 whole entry, looked up): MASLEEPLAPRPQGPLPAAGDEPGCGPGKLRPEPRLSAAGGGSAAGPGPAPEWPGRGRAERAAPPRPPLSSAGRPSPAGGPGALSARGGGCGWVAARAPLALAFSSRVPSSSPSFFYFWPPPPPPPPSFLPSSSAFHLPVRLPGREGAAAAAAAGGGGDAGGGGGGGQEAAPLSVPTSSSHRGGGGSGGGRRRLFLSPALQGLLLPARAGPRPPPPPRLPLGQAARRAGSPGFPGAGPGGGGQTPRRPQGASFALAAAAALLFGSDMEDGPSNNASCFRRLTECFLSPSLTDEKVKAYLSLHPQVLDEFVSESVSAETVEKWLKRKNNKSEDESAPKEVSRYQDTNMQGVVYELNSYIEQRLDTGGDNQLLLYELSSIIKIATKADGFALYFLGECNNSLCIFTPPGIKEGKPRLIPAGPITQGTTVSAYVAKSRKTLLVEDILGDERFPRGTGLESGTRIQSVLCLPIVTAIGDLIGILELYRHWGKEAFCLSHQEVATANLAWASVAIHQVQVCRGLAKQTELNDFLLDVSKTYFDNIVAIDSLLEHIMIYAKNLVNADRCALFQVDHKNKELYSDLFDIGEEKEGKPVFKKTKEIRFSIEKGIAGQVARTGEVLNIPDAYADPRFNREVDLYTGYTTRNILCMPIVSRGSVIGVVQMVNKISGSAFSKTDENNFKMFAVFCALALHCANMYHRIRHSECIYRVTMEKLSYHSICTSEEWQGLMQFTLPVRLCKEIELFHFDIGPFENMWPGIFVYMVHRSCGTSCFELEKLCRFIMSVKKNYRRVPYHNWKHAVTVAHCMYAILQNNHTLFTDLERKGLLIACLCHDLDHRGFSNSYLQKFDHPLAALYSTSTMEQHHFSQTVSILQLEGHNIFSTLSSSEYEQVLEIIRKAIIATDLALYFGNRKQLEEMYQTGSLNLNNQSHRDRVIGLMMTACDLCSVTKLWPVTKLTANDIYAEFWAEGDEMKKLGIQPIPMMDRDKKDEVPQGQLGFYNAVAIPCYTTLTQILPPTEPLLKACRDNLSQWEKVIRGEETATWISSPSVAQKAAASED
Compound,outcome,AC50
CC(C)[N+](=O)[O-],inactive,
Nc1ccc(N)cc1,,2.5 µM (active)
CN(CCCC(O)c1cccnc1)N=O (stereo not given),,35.5 µM (active)
CCCCOP(=O)(CCCC)OCCCC,inactive,
CC1CC(=O)O1 (stereo not given),inactive,
CCOP(=O)(OCC)SCCSCC,inactive,
Oc1ccc(Cc2ccc(O)cc2)cc1,inactive,
N#Cc1ccccc1Cl,inactive,
c1ccc2sc(SNC3CCCCC3)nc2c1,inactive,
CC(C)(C)c1ccc(CCOc2ncnc3ccccc23)cc1,inactive,
O=c1oc2ccccc2c(O)c1C(CC(O)c1ccc(-c2ccc(Br)cc2)cc1)c1ccccc1 (stereo not given),inactive,
O=[N+]([O-])c1ccc(Nc2ccccc2)cc1,inactive,

# Target: human Phosphoinositide 3-kinase alpha (PI3Ka), PIK3CA (gene 5290) (UniProt P42336)
# Assay: NVS_ENZ_hPI3Ka: NovaScreen (NVS) Enzymatic Assay for human Phosphoinositide 3-kinase alpha (PI3Ka) (AID 2283196)
# Procedure, shortened: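 Chemicals were first screened at 25 uM in duplicate, then hits were run as concentration series up to 50 uM. Enzyme activity was measured by fluorescence after mobility-shift separation, with loss of signal relative to DMSO taken as activity.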
# Chain of human Phosphoinositide 3-kinase alpha (PI3Ka), PIK3CA (gene 5290) (P42336 whole entry, looked up): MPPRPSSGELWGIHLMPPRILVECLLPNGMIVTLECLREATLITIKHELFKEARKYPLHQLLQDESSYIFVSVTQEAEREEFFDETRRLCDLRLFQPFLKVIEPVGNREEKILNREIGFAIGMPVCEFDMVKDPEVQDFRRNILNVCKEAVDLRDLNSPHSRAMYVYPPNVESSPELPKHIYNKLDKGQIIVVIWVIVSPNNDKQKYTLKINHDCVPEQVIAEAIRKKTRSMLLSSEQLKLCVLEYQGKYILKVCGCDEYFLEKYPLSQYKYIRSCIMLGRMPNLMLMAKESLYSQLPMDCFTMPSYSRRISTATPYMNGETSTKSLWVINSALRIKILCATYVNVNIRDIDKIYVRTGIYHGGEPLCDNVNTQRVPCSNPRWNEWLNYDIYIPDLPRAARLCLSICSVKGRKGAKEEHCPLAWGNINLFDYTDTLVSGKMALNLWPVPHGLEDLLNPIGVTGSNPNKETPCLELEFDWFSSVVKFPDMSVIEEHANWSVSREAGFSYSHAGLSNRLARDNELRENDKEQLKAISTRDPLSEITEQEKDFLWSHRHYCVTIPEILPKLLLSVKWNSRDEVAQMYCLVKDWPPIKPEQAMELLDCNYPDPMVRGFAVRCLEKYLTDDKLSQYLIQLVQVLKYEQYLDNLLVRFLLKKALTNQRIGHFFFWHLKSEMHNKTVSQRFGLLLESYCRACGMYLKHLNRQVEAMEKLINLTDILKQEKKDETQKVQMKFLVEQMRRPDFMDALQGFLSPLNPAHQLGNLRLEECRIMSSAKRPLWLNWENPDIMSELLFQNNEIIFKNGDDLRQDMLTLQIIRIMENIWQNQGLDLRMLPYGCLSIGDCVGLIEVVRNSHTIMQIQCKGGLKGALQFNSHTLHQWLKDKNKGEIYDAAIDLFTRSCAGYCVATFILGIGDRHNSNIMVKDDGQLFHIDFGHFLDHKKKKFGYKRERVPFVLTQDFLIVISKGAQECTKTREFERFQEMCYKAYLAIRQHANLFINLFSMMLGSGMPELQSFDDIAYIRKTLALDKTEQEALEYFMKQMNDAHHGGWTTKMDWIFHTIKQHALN
Compound,outcome,AC50
CC(C)[N+](=O)[O-],inactive,
C=CC(=O)NC(C)(C)CC(C)=O,inactive,
Nc1nc(N)nc(Cl)n1,inactive,
C=CCCl,inactive,
Oc1ccc(Cc2ccc(O)cc2)cc1,inactive,
Nc1c(Oc2ccccc2)cc(O)c2c1C(=O)c1ccccc1C2=O,,3.26 µM (active)
CCC(C)(C#N)N=NC(C)(C#N)CC (stereo not given),inactive,
Cc1cc(C(C)(C)c2ccc(O)c(C)c2)ccc1O,,5.25 µM (active)
CCOC(=O)CCN(SN(C)C(=O)Oc1cccc2c1OC(C)(C)C2)C(C)C,inactive,
CC[N+](CC)(CC)CC,inactive,
O=c1oc2ccccc2c(O)c1C(CC(O)c1ccc(-c2ccc(Br)cc2)cc1)c1ccccc1 (stereo not given),,5.19 µM (active)
O=[N+]([O-])c1ccc(Nc2ccccc2)cc1,inactive,
O=C(O)C1(c2ccc3c(c2)OC[C@H](Cc2ccc(-c4ccccc4)cc2)[C@H]3O)CCCC1,inactive,
